# Experimental data as given in publication PMC7862700, “An all-to-all approach to the identification of sequence-specific readers for epigenetic DNA modifications on cytosine”.
# Tests used:
# Assay in all cases: DAPPL (digital affinity profiling via proximity ligation, sequencing); 10 mM Tris-HCl pH 7.5, 50 mM NaCl, 1 mM DTT, 4% glycerol, room temperature, 30 min; GST-TFs on glutathione beads, 16-mer random dsDNA library, 0.1% formaldehyde crosslink after washing; high values mean tight binding
# FEV = molecular target: T1, FEV (Homo sapiens, UniProt Q99581 1-238); details: protein: recombinant; tags: N-terminal GST; dsDNA, one strand shown
# T1 sequence: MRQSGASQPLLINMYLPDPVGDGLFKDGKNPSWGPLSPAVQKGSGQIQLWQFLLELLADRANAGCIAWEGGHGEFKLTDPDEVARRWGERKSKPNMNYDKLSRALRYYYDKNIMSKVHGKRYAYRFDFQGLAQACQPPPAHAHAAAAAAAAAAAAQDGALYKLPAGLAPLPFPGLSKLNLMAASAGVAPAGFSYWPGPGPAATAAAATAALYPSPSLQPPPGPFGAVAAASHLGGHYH
# Procedure, shortened: (§1)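 Human transcription factors carrying a GST fusion were produced in yeast, bound to glutathione beads, tagged with DNA barcodes and pooled together with a tag-only sample. Each pool was held with 200 nmole of a random double-stranded 16-mer DNA library in Tris/NaCl/DTT/glycerol buffer for 30 min at room temperature, then washed, crosslinked in 0.1% formaldehyde, proximity-ligated with BsaI/T4 ligase (1 h, 37 °C), PCR-amplified and sequenced on an Illumina NextSeq500. Binding signal is the read frequency of each hexamer for a given factor divided by its frequency in the tag-only sample.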
# ETV5 = ETV5 (Homo sapiens, UniProt P41161 1-510); details: protein: recombinant; tags: N-terminal GST; dsDNA, one strand shown
# Procedure, shortened: as §1
# HSF1 = HSF1 (Homo sapiens, UniProt Q00613 1-529); details: protein: recombinant; tags: N-terminal GST; chain copies: 3; dsDNA, one strand shown
# Procedure, shortened: as §1
# SPIC = molecular target: T2, SPIC (Homo sapiens, UniProt Q8N5J4 1-248); details: protein: recombinant; tags: N-terminal GST; dsDNA, one strand shown
# T2 sequence: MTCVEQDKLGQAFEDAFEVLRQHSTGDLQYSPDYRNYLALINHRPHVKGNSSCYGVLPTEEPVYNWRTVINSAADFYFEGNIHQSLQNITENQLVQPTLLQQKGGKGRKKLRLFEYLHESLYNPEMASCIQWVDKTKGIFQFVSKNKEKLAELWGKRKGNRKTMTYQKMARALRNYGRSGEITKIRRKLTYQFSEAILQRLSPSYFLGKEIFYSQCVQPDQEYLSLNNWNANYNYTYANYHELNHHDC
# Procedure, shortened: as §1
# ELF4 = ELF4 (Homo sapiens, UniProt Q99607 1-663); details: protein: recombinant; tags: N-terminal GST; dsDNA, one strand shown
# Procedure, shortened: as §1
# ELK4 = molecular target: T3, ELK4 (Homo sapiens, UniProt P28324-2 1-405); details: protein: recombinant; tags: N-terminal GST; dsDNA, one strand shown
# T3 sequence: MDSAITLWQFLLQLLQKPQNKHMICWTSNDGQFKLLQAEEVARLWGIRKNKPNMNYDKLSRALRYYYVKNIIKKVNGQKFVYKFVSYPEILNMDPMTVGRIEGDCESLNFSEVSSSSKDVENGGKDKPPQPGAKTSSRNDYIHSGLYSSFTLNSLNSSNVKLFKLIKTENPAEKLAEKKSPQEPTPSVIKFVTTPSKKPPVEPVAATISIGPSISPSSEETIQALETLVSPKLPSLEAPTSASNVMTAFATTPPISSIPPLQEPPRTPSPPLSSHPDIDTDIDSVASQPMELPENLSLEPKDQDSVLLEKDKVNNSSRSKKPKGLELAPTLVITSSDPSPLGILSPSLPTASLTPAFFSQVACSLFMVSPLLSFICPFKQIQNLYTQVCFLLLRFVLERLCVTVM
# Procedure, shortened: as §1
# ETV2 = molecular target: T4, ETV2 (Homo sapiens, UniProt O00321 1-342); details: protein: recombinant; tags: N-terminal GST; dsDNA, one strand shown
# T4 sequence: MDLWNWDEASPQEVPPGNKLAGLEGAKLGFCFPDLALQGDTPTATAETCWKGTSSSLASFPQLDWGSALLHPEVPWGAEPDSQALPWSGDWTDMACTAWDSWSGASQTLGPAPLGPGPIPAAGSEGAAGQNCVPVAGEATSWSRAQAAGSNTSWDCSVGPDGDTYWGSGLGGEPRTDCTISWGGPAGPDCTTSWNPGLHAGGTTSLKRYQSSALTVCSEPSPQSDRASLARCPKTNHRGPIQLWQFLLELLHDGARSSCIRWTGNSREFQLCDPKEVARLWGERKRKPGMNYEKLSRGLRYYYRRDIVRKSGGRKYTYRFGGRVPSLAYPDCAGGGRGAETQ
# Procedure, shortened: as §1
# ELF3 = molecular target: T5, ELF3 (Homo sapiens, UniProt P78545 1-371); details: protein: recombinant; tags: N-terminal GST; dsDNA, one strand shown
# T5 sequence: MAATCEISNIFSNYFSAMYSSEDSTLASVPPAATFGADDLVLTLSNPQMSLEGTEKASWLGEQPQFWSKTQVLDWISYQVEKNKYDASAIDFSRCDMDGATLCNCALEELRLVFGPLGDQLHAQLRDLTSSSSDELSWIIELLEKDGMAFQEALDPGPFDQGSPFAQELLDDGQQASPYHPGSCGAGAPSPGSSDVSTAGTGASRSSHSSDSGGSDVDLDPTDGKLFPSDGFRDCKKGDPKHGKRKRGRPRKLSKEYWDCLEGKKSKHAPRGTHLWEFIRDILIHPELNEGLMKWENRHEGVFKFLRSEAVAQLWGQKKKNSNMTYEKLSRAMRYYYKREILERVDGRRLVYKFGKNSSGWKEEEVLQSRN
# Procedure, shortened: as §1
# CRX = CRX (Homo sapiens, UniProt O43186 1-299); details: protein: recombinant; tags: N-terminal GST; dsDNA, one strand shown
# Procedure, shortened: as §1
# ETV1 = ETV1 (Homo sapiens, UniProt P50549 1-477); details: protein: recombinant; tags: N-terminal GST; dsDNA, one strand shown
# Procedure, shortened: as §1
# ERF = molecular target: T6, ERF (Homo sapiens, UniProt P50548 1-548); details: protein: recombinant; tags: N-terminal GST; dsDNA, one strand shown
# T6 sequence: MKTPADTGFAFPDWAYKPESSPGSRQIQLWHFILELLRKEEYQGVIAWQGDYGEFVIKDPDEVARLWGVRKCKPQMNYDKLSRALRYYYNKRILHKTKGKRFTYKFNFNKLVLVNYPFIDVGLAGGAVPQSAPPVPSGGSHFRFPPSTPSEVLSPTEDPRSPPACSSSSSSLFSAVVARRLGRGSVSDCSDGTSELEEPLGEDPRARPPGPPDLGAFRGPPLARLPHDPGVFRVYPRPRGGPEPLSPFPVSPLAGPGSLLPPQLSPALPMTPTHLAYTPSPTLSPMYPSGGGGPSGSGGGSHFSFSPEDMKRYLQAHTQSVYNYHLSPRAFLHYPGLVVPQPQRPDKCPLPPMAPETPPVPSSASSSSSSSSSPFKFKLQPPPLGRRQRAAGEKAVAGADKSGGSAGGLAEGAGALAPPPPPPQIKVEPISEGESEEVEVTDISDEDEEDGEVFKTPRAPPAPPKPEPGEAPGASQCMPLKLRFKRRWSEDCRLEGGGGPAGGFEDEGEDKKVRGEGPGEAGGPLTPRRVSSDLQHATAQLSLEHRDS
# Procedure, shortened: as §1
# ETV3L = molecular target: T7, ETV3L (Homo sapiens, UniProt Q6ZN32 1-361); details: protein: recombinant; tags: N-terminal GST; dsDNA, one strand shown
# T7 sequence: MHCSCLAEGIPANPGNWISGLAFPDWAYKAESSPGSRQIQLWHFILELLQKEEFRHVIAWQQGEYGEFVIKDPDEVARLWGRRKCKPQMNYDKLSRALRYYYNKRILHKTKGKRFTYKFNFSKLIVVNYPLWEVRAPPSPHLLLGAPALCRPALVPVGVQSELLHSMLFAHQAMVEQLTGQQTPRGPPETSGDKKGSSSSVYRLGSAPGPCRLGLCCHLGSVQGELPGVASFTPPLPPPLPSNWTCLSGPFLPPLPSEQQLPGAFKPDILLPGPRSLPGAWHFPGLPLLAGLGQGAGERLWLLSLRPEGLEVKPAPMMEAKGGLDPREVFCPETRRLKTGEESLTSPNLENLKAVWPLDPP
# Procedure, shortened: as §1
# ETS2 = molecular target: T8, ETS2 (Homo sapiens, UniProt P15036 1-469); details: protein: recombinant; tags: N-terminal GST; dsDNA, one strand shown
# T8 sequence: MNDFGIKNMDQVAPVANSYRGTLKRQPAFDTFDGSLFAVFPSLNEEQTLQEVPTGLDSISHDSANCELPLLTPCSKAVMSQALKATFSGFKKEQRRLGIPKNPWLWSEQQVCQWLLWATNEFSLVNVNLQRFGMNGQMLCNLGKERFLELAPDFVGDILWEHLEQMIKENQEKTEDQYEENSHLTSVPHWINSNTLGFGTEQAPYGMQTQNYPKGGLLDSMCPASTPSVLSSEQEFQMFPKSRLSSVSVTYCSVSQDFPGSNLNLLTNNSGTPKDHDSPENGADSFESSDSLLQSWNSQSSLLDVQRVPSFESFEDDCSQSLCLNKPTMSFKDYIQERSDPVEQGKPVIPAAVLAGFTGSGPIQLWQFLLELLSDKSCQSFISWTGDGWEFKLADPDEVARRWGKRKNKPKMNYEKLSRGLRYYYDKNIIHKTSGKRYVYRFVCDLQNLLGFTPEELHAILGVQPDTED
# Procedure, shortened: as §1
# SPDEF = molecular target: T9, SPDEF (Homo sapiens, UniProt O95238 1-335); details: protein: recombinant; tags: N-terminal GST; dsDNA, one strand shown
# T9 sequence: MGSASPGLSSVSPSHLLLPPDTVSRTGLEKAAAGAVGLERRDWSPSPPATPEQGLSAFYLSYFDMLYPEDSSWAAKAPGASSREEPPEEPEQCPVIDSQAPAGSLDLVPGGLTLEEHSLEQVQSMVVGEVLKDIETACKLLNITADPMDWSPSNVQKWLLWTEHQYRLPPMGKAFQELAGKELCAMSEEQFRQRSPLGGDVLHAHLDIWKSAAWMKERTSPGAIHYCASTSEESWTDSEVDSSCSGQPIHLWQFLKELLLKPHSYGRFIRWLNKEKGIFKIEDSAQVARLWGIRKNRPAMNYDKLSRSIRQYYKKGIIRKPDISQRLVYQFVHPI
# Procedure, shortened: as §1
# ETV7 = molecular target: T10, ETV7 (Homo sapiens, UniProt Q9Y603 1-341); details: protein: recombinant; tags: N-terminal GST; dsDNA, one strand shown
# T10 sequence: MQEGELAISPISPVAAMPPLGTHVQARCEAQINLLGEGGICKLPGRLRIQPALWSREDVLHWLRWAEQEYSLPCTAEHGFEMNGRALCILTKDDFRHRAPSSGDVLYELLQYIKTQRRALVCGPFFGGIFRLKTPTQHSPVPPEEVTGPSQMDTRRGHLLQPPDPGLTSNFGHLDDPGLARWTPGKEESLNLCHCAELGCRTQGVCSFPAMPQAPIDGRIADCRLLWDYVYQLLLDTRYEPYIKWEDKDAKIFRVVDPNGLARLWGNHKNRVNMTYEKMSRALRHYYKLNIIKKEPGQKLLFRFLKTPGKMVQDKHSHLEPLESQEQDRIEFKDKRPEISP
# Procedure, shortened: as §1
# ELF5 = molecular target: T11, ELF5 (Homo sapiens, UniProt Q9UKW6-2 1-255); details: protein: recombinant; tags: N-terminal GST; dsDNA, one strand shown
# T11 sequence: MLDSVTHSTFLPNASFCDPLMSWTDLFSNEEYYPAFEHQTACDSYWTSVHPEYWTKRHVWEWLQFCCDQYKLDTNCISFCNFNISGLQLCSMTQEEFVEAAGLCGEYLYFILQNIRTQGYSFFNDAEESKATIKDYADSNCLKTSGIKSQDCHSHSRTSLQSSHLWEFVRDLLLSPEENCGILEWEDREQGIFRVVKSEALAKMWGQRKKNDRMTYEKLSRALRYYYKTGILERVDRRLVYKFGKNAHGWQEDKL
# Procedure, shortened: as §1
# ETV3 = molecular target: T12, ETV3 (Homo sapiens, UniProt P41162-2 1-143); details: protein: recombinant; tags: N-terminal GST; dsDNA, one strand shown
# T12 sequence: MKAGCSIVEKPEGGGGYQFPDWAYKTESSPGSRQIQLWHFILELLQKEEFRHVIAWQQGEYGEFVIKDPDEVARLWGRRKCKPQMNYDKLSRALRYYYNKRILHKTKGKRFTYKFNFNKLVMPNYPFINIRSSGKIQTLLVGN
# Procedure, shortened: as §1
# ETV6 = ETV6 (Homo sapiens, UniProt P41212 1-452); details: protein: recombinant; tags: N-terminal GST; dsDNA, one strand shown
# Procedure, shortened: as §1
# Chain of HSF1 (Q00613 whole entry): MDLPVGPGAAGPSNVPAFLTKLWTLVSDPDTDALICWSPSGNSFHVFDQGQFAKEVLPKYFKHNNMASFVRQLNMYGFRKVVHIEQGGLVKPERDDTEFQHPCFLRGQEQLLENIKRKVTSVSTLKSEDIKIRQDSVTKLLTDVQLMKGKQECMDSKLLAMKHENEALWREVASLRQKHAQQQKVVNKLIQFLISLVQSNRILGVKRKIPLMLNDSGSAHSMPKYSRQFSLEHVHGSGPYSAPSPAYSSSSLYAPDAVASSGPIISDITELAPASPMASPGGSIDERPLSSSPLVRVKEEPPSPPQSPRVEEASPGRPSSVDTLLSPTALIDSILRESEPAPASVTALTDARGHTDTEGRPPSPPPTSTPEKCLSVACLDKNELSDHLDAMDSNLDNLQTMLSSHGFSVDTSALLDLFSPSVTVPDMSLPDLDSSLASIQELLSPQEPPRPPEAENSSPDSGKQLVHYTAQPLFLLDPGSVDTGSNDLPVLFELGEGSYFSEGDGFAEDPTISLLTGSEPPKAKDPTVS
# Chain of ETV5 (P41161 whole entry): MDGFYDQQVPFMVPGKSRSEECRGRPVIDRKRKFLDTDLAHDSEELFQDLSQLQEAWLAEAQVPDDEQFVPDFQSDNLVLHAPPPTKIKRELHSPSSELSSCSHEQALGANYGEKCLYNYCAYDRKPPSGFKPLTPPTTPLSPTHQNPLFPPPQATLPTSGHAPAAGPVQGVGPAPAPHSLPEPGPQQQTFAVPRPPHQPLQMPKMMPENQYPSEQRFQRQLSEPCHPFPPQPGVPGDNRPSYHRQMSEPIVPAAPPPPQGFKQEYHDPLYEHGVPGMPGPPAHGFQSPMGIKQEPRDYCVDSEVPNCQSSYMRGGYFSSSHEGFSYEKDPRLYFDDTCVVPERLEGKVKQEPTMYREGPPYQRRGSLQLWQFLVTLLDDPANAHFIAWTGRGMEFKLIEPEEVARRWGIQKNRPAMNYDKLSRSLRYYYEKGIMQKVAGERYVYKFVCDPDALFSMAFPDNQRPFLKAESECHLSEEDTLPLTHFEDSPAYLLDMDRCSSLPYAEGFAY
# Chain of ETV1 (P50549 whole entry): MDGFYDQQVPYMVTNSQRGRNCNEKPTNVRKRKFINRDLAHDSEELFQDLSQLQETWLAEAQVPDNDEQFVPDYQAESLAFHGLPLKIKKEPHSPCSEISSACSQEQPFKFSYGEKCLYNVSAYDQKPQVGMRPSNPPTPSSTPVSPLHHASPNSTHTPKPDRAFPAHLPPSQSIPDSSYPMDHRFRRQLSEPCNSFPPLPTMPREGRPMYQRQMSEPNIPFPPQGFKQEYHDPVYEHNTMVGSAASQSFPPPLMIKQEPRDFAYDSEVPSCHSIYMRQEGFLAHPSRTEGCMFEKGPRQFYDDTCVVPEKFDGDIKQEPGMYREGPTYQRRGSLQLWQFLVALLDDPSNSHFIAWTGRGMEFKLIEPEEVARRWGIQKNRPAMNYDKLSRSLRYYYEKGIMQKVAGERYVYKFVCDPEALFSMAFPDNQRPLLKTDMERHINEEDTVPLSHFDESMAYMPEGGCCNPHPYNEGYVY
# Chain of ETV6 (P41212 whole entry): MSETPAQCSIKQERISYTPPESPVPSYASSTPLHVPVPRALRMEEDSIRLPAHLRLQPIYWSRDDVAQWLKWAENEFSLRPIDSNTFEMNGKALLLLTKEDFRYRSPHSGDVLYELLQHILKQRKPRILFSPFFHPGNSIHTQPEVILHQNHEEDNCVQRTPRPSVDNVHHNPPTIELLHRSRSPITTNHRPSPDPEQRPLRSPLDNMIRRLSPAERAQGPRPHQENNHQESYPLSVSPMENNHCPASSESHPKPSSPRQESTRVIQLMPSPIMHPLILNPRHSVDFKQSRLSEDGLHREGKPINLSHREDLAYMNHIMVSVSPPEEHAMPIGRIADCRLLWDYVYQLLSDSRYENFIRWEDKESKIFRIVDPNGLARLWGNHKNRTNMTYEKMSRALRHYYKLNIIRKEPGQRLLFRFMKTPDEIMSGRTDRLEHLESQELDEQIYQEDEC
# Chain of ELF4 (Q99607 whole entry): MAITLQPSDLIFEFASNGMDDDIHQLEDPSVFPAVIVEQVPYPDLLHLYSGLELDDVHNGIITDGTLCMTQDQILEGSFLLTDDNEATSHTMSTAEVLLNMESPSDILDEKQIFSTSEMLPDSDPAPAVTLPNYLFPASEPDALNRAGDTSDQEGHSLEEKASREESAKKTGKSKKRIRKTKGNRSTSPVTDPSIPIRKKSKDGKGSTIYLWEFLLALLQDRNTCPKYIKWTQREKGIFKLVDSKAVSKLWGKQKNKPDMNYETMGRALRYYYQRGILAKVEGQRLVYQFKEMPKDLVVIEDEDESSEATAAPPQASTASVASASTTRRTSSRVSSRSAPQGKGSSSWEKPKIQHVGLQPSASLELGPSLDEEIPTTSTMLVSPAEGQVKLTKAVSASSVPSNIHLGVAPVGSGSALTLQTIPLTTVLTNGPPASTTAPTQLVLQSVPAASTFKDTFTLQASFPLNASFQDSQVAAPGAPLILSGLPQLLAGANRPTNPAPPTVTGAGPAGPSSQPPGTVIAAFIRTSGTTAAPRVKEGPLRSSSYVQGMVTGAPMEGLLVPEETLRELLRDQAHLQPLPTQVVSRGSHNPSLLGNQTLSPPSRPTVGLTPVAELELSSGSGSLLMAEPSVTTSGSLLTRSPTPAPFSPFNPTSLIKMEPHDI
# Chain of CRX (O43186 whole entry): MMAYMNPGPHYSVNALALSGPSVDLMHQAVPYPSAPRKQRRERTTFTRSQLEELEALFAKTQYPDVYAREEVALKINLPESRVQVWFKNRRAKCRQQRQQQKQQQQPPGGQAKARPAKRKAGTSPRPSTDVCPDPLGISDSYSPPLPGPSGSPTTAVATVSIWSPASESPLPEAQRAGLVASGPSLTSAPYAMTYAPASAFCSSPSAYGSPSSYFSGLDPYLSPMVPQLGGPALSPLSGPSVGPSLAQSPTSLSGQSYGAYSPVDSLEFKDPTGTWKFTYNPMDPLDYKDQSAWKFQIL
sequence,measurement,setting,value
CTGCGA,binding signal,FEV,"1.29 fold enrichment (6-mer frequency, TF over GST control)"
same,binding signal,ETV5,"1.24 fold enrichment (6-mer frequency, TF over GST control)"
same,binding signal,HSF1,"1.3 fold enrichment (6-mer frequency, TF over GST control)"
same,binding signal,SPIC,"1.1 fold enrichment (6-mer frequency, TF over GST control)"
same,binding signal,ELF4,"1.28 fold enrichment (6-mer frequency, TF over GST control)"
same,binding signal,ELK4,"1.08 fold enrichment (6-mer frequency, TF over GST control)"
same,binding signal,ETV2,"1.24 fold enrichment (6-mer frequency, TF over GST control)"
same,binding signal,ELF3,"1.2 fold enrichment (6-mer frequency, TF over GST control)"
same,binding signal,CRX,"1.18 fold enrichment (6-mer frequency, TF over GST control)"
same,binding signal,ETV1,"1.32 fold enrichment (6-mer frequency, TF over GST control)"
same,binding signal,ERF,"1.22 fold enrichment (6-mer frequency, TF over GST control)"
same,binding signal,ETV3L,"1.4 fold enrichment (6-mer frequency, TF over GST control)"
same,binding signal,ETS2,"1.29 fold enrichment (6-mer frequency, TF over GST control)"
same,binding signal,SPDEF,"1.37 fold enrichment (6-mer frequency, TF over GST control)"
same,binding signal,ETV7,"1.26 fold enrichment (6-mer frequency, TF over GST control)"
same,binding signal,ELF5,"1.28 fold enrichment (6-mer frequency, TF over GST control)"
same,binding signal,ETV3,"1.32 fold enrichment (6-mer frequency, TF over GST control)"
same,binding signal,ETV6,"1.29 fold enrichment (6-mer frequency, TF over GST control)"
